The text below walks through data of PubChem BioAssay (NCI).

About 79,000 compounds went through this panel and 15% of them were active in at least one assay; those are over-represented in the sample as a whole. Activity calls are given as the source filed them. Rule as the data show it: active = growth inhibition above about 70%; inactive = the rest.

The nature of this test: NCI Yeast Anticancer Drug Screen. Data for the mec2-1 strain (AID 157). The conditions noted are these: S. cerevisiae mec2-1 strain, at 50.0 µM, active compounds read high. The method, then: Growth inhibition of yeast strains with defined genetic alterations is measured as a screen for potential anti-cancer activity. Selected strains with alterations in DNA damage repair or cell cycle control were exposed to compounds and growth inhibition was measured relative to vehicle treated controls. The strain used in this assay is mec2-1
Turning to `O=C(O)COC1CC(=O)N2c3ccccc3C34CCN5C(=O)C(=O)C(CC53)C1C24` (stereo not given), the growth inhibition is -24.9% (inactive).

For `C[C@@H]1CC[C@H]2C(C)(C)[C@H]3C[C@@]12CC[C@@]3(C)O`, the growth inhibition was -16.9% (inactive).

With `COc1cc(/C=C2\CN(C)C(=O)C2=O)ccc1O`, the growth inhibition is -27.2% (inactive).

On to `CCCN1CCc2cc(OC)c(OC)cc2C1Cc1ccc(OC)c(OC)c1` (stereo not given), for which the growth inhibition is -0.2% (inactive).

As to `CC1(C)Oc2ccc3c(=O)cc(-c4ccc(F)cc4)oc3c2C1C(=O)O` (stereo not given), the growth inhibition is -16.6% (inactive).

With `COc1cc(-c2cc(=O)c3c(O)cc(C)cc3o2)cc(OC)c1OC`, the growth inhibition was -9.8% (inactive).

In the case of `N/C(Cc1ccc(N)cc1)=N\O`, the growth inhibition was -13.6% (inactive).

In the case of `CC(=O)C(C(C)=O)c1ccccc1`, the growth inhibition was 2.7% (inactive).

`CCCCCCCCOC(=O)C12Oc3ccc(-c4ccc5c(c4O)C(O)=C4C(=O)CC(C)C(O)C4(C(=O)OCCCCCCCC)O5)c(O)c3C(O)=C1C(=O)CC(C)C2O` (stereo not given): the growth inhibition is 2.95% (inactive).

As to `CC/C(=C\c1cccc([N+](=O)[O-])c1)C(=O)O`, the growth inhibition was -25.6% (inactive).

As to `O=C(/C=C(\[O-])c1ccccc1)CCCCCCC(=O)/C=C(\[O-])c1ccccc1.O=C(/C=C(\[O-])c1ccccc1)CCCCCCC(=O)/C=C(\[O-])c1ccccc1.O=C(/C=C(\[O-])c1ccccc1)CCCCCCC(=O)/C=C(\[O-])c1ccccc1.[Y+3].[Y+3]`, the growth inhibition is -3.7% (inactive).

Turning to `Nc1nc(N)nc(-c2ccccc2Cl)n1`, the growth inhibition is -10.8% (inactive).

Turning to `Cc1c(Cl)cccc1NCN1C(=O)c2ccccc2C1=O`, the growth inhibition is -6.6% (inactive).

As to `COc1ccc(/C=C/C(=O)c2ccc(Cl)cc2)c(OC)c1`, the growth inhibition is -11.9% (inactive).

Regarding `CCCCCCC(=O)CCCC(C)CCCC(C)C` (stereo not given), the growth inhibition was -23.6% (inactive).

For the compound `NC(=O)NC(CCCN=C(N)N)C(=O)O` (stereo not given), the growth inhibition was -36.3% (inactive).

For the compound `O=C(/C=C/c1ccccc1)Nc1ccccc1`, the growth inhibition was -21% (inactive).

As to `COc1ccccc1-c1n[nH]c(-c2ccccc2O)n1`, the growth inhibition was -24.1% (inactive).

On to `Nc1n[nH]c(=S)n1-c1ccc(Cl)cc1`, for which the growth inhibition is -29.6% (inactive).

Consider `CC(/C=N/N1C(=O)c2ccccc2C1=O)c1ccccc1` (stereo not given), for which the growth inhibition was -11.6% (inactive).

Turning to `COc1ccc(C)cc1NC(=S)C#N`, the growth inhibition was -1.2% (inactive).

In the case of `COC(=O)C(C(=O)C(=O)NC1Nc2ccc(C)cc2S1)c1nc2ccc(Cl)cc2[nH]c1=O` (stereo not given), the growth inhibition is -12.3% (inactive).

As for `Cc1nc2c(Cl)c(Cl)ccc2s1`, the growth inhibition is -20.9% (inactive).

With `CCCCCCC(=O)C(CCCC)(C(=O)OCC)C(=O)OCC`, the growth inhibition is -9.4% (inactive).

Turning to `CC1OC23CCCCC2C(C#N)(C#N)C1(C#N)C(=N)O3` (stereo not given), the growth inhibition is 9.5% (inactive).

With `OCNC(=S)c1c(Cl)cccc1Cl`, the growth inhibition was -18.1% (inactive).

For `Cn1cnc2c(=O)[nH]c(=O)[nH]c21`, the growth inhibition is -10.9% (inactive).

Take `O=C1c2ccccc2-c2c1c1ccccc1c(=O)n2CCO`: the growth inhibition is 43.7% (inactive).

Turning to `CC(=Nc1ccncc1)C(C)=Nc1ccncc1`, the growth inhibition is 93.6% (active).

`O=C(O)c1ccccc1Oc1ccccc1C(=O)O`: the growth inhibition was -22.9% (inactive).

Turning to `N#CC1(c2ccc(Cl)cc2)CCCC1`, the growth inhibition was -44% (inactive).

As for `CC1=C(/C=C/C(C)=C/C=C/C(C)=C/C(=O)Nc2ccc(O)cc2)C(C)(C)CCC1`, the growth inhibition was 1.05% (inactive).

`CC(=N/N=C/c1ccccn1)/C(C)=N/N=C(C)/C(C)=N/N=C(C)/C(C)=N/N=C(C)/C(C)=N\N=C\c1ccccn1`: the growth inhibition was 21.9% (inactive).

As to `CC1=NN(c2ccccc2)C(=O)C1CCC#N` (stereo not given), the growth inhibition was -12.9% (inactive).

Take `O=S(=O)(O)c1ccc(-c2ccccc2)cc1`: the growth inhibition was -16.1% (inactive).

`C=C1C(=O)OC2/C=C(\CO)CC/C=C(\CO)CC(OC(=O)C(C)C)C12` (stereo not given): the growth inhibition is -13.4% (inactive).

In the case of `CCn1c(C)nc2cc(S(=O)(=O)CS(C)(=O)=O)ccc21`, the growth inhibition was -12.8% (inactive).

For the compound `Clc1c(Cl)c(Cl)c2nn(C3CCCO3)nc2c1Cl` (stereo not given), the growth inhibition was 3.2% (inactive).

Take `Cc1ccc(NCN2C(=O)c3ccccc3C2=O)cc1Cl`: the growth inhibition is -5.55% (inactive).

`C=CCCCCCCCCC(=O)Cl`: the growth inhibition is 3.35% (inactive).
